HCV inhibitor – inhibitors of hepatitis C virus infection | Huh7.5.1 HCVcc-Cre infection, luciferase reporter, 44 h | Potency, µM (highest dose often 41.8 µM), for the others: at the top dose activity change, negative = inhibition, hits mostly inhibitors | hit rate 3.4% among 340,000; active = well fitted inhibition curve with a large enough effect; inconclusive = small, poorly fitted or top-dose-only effect, or another doubt; inactive = no such curve, though single readings can be large or run the other way; note: potency is the fitted concentration of half-maximal effect
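A cell-based infection assay in which seeded cells (1,000 per well) receive test compound after 4 h, are inoculated with HCVcc-Cre at approximately 0.5 moi, and are incubated 44 h before luminescence detection.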
HCMV inh – human cytomegalovirus inhibition. activity change, negative = inhibition, % at 57.5 µM. HFF cells, HCMV-luciferase reporter, 72 h; stronger effect = lower value. AID 1259415. hit rate 4.5% among 410,000; in the data active = activity change below about -60%; inconclusive = no clear call, values can overlap the other calls; inactive = above about -39%
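Inhibition of viral replication was scored as loss of reporter luminescence in HFFs infected with HCMV-luciferase (MOI 1 PFU/cell) for 72 h; compounds tested at 2 doses, normalized to buffer and Salinomycin controls.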
VACV mCherry inh – vaccinia inhibition (mCherry reporter). Vaccinia virus mCherry reporter infection, fluorescence. Potency, µM (highest dose often 36.5 µM), for the others: at the top dose activity change, negative = inhibition, usual class: inhibitors. hit rate 0.63% among 310,000. AID 720579; calls by dose curve; tested in A549 cells; note: potency is the fitted concentration of half-maximal effect; nearly all actives have a fitted effect of over 35% in size
FMDV inh – antivirals against foot and mouth disease virus; FMDV antiviral cell-based qHTS; Potency, µM (highest dose often 57.9 µM), for inactives: top-dose activity change, negative = inhibition, hits mostly inhibitors; hit rate 1.2% among 410,000; AID 1159524; calls by dose curve; tested in HEK293T cells; note: read-out not given here; potency is the fitted concentration of half-maximal effect; nearly all actives have a fitted effect of over 45% in size
Vaccinia Venus – vaccinia inhibition (Venus reporter); AID 720580; Potency, µM (doses to about 36.5 µM), for inactives: at the highest dose activity change, negative = inhibition, most hits filed as inhibitors; Vaccinia virus Venus reporter expression, fluorescence; hit rate 0.46% among 330,000; calls by dose curve; tested in A549 cells; note: potency is the fitted concentration of half-maximal effect; nearly all actives have a fitted effect of over 30% in size
Active calls of the source: *; i = inactive; u = inconclusive; x = no result shown; ! = a repeat was not active; [ ] = remark or other dose. Most compounds without a hit are left out; they make up all but 7.3% or so of the library. % is set by controls: 0 for no effect and ±100 for the full control effect.

SMILES	HCV inhibitor	HCMV inh	VACV mCherry inh	FMDV inh	Vaccinia Venus
O=C(NC1=NCCS1)C1COc2ccccc2O1 (configuration not stated)	0%	u	-5%	10µM*	6%
CCOC(=O)c1ccc2c(c1)nc(C1CCN(S(=O)(=O)c3cccs3)CC1)n2CC	6.3µM*	u	u	x	-25%
CCc1ccccc1NC(=O)CN1CCN(C(=O)CNC(=O)Cc2cccc3ccccc23)CC1	11µM*	-24	x	u	x
CCC(C)NC(=O)c1cc2c(Cl)nc3ccc(C)cc3c2s1 (configuration not stated)	x	-11	-9%	-3%	-11%
Cn1c(=O)c2c(nc(NCCO)n2CCCc2ccccc2)n(C)c1=O	16µM*	-3	x	u	x
Cc1cc2nc(C(C)(C)C)c(Cc3ccsc3)n2c(C)c1Br	x	13	11%	-21%	10%
COC(=O)N/N=C/c1c(C)c(C(=O)c2ccc(F)cc2)n2ccccc12	u	-25	i	35µM*	-10%
Cc1ccsc1CN(C)CC(=O)NCC(=O)Nc1ccc(F)cc1	12%	-28	x	-10%	x
Cn1ncc(Cl)c1C(=O)NCc1ccc(Cl)cc1	u	-72*	-26%	u	-16%
COc1ccc(C(C(=O)NC2CCCCC2)N(C(=O)c2snc(C(N)=O)c2N)c2ccc(OC)cc2OC)cc1 (configuration not stated)	8.9µM*	u	-12%	6%	-10%
O=S(=O)(NCC(c1cccs1)S(=O)(=O)c1ccccc1)c1ccc(F)cc1 (configuration not stated)	x	-2	i	35%	-12%
CN(C)C(CNC(=O)c1cccc(S(=O)(=O)N2CCN(c3ccccc3)CC2)c1)c1ccccc1 (configuration not stated)	13µM*	-15	x	-24%	x
COc1ccc(C=C2C(=O)NC(=S)NC2=O)cc1	26%	u	-1%	u	-6%
N/C(=N\OC(=O)c1cccc([N+](=O)[O-])c1)c1ccccn1	u	-28	-13%	11%	-8%
CCn1cc(C2=NCCO2)c2ccccc21	u	-8	10µM*	-12%	u
O=C1NC(=O)N(Cc2ccccc2)C(=O)/C1=C\c1ccco1	20%	136	21%	u	33%
COc1ccc(-c2csc(NC(=O)c3c(C)noc3C)n2)cc1F	u	-37	i	40µM*	-20%
Cc1ccc(CCNC(=O)c2cc3c(s2)-c2c(C)cccc2OC3)cc1	x	-86*	-17%	-12%	-8%
Cc1nn2c(N3CCCC3)cc(C(C)C)nc2c1-c1ccccc1	14µM*	-31	x	-3%	x
CCOc1ccc2ncc(S(=O)(=O)c3ccc(C)cc3)c(N3CCC4(CC3)OCCO4)c2c1	u	-90*	-29%	-22%	u
O=C(CSc1oc(-c2ccc(F)cc2)nc1S(=O)(=O)c1ccccc1)NCC1CCCO1 (configuration not stated)	-8%	-64*	-14%	-12%	-12%
CCOC(=O)c1[nH]c(C)c(C(=O)OCc2ccccc2F)c1C	3.2µM*	-19	u	4%	u
Oc1ccc(N=Nc2ccccc2-c2nn[nH]n2)c(O)c1	14%	40	x	-7%	x
COc1cccc(C(=O)CC2c3c(c(Br)c4c(c3OC)OCO4)CCN2C)c1 (configuration not stated)	x	x	x	8%	x
CCc1ccc(NC(=O)C(=O)NCCc2csc(-c3cccc(F)c3)n2)cc1	x	17	-13%	-21%	-9%
SMILES	HCV inhibitor	HCMV inh	VACV mCherry inh	FMDV inh	Vaccinia Venus
Cc1ccc(-c2cc(-c3ccc(C)cc3)[n+](-c3ccc(C(=O)[O-])cc3)c(-c3ccc(C)cc3)c2)cc1	2.5µM*	-17	-13%	0%	-12%
O=C1CC2(CCN(S(=O)(=O)c3ccccc3F)CC2)Oc2ccccc21	0%	-20	-12%	u	-8%
COc1ccccc1NC(=O)Cn1nnc(C(=O)NCc2ccc3c(c2)OCO3)c1N	-24%	-69*!	2%[7.34 µM]	-15%	20%[7.34 µM]
CCN(Cc1ccccc1)S(=O)(=O)c1ccc(C(=O)N(CCCN(C)C)c2nc3cc(OC)ccc3s2)cc1	25µM*	-15	i	0%	u
CCOC(=O)c1cccc(NC(=O)C2CCCN(S(=O)(=O)c3ccc4c(c3)oc(=O)n4C)C2)c1 (configuration not stated)	x	-16	0%	u	0%
CCc1nn(C(C)C(=O)N2CCN(c3cccc(C(F)(F)F)c3)CC2)c(=O)c2cc3occc3n12 (configuration not stated)	x	-8	-7%	-27%	-11%
Cc1cc(Oc2ccc(C)c(Cl)c2)nc(SCC(=O)c2ccccc2)n1	u	-74*	-21%	u	-16%
C=CCn1c(N)c(C(=O)NCC2CCCO2)sc1=S (configuration not stated)	1%	-62*	-17%	-16%	-14%
O=C(Nc1ccccc1C(=O)NCCc1ccc(O)cc1)c1ccco1	-6%	u	x	6%	x
O=[N+]([O-])c1ccc(Cl)c(/C=N/n2c(-c3ccncc3)n[nH]c2=S)c1	14%	-67*	i[7.34 µM]	-6%	-5%[7.34 µM]
Cc1cc(=O)[nH]c2nnc(SCc3ccccc3F)n12	x	3	i	-1%	-15%
C=CCOC(=O)C1=C(C)NC(C)=C(C(=O)OCC=C)C1c1ccco1	11µM*	-27	x	-27%	x
Cc1cc(NC(=O)CN2C(=O)NC3(CCC(C)CC3)C2=O)no1 (configuration not stated)	-4%	-39	-9%	-16%	3%
COc1ccc(OC)c(S(=O)(=O)N(C)CC(=O)N2CCN(c3cccc(Cl)c3)CC2)c1	-20%	-103*	x	u	-26%
CC(C)N1CC(=O)N2CSCC2C1=O (configuration not stated)	x	7	5%	-18%	5%
COc1cc(C2C(N3C(=O)c4ccccc4C3=O)C(=O)N2c2cccc(C)c2)cc(OC)c1OC (configuration not stated)	4%	x	x	x	x
Cc1c(C(=O)Nc2nccs2)sc2nc(-c3cccs3)cc(C(F)(F)F)c12	11µM*	u	x	-21%	x
Cc1csc(N/N=C/c2c(F)cccc2Cl)n1	3%	49	3.5µM*	45%	5µM*
O=C(Nc1cc(Cl)cc(Cl)c1)c1ccc(F)c(S(=O)(=O)NCc2ccccc2Cl)c1	x	-99*	-23%	-5%	-21%
COc1cccc(NS(=O)(=O)c2c(C)n(C)c(=O)n(C)c2=O)c1	14%	-70*	3%	2%	-1%
